Sfp PPTase inh – inhibitors of Bacillus subtilis Sfp phosphopantetheinyl transferase; Q9F4F7; Biochemical Sfp PPTase activity, qHTS; Potency, µM, inactives show largest response in the series, negative = inhibition, hits mostly inhibitors; actives 3.5% (n = 310,000); AID 1490;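 note: the enzyme is Sfp with the accession as filed and its product quenches rhodamine fluorescence; 0% = enzyme reaction without inhibitor and -100% = no enzyme wells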
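After 15 min at room temperature with compound, 15 nM Sfp received 5 uM rhodamine-CoA plus 12.5 uM BHQ-2-ybbR (50 mM Hepes pH 7.6, 10 mM MgCl2). Rate came from the fluorescence difference over 30 min, ex 525/em 598 nm.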
JMJD2A Tudor – blocks the human JMJD2A Tudor domain. O75164. AlphaScreen JMJD2A-Tudor / H3K4me3 peptide binding. Potency, µM (top dose mostly 114 µM), inactives show at the highest dose activity change, negative = inhibition, actives largely listed as inhibitors. actives 4.4% (n = 390,000). AID 504339; note: % is set by controls: 0 for no effect and ±100 for the full control effect; nearly all actives have a fitted effect of over 50% in size
L3MBTL1 block – L3MBTL1 (human) inhibition | AlphaScreen L3MBTL1–H3K9me1 peptide binding | Potency, µM (doses to about 57.1 µM), inactives show at the highest dose activity, negative = inhibition, hits mostly inhibitors | actives 0.66% (n = 230,000) | AID 485360; note: % is set by controls: 0 for no effect and ±100 for the full control effect; nearly all actives have a fitted effect of over 60% in size
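L3MBTL1 (50 nM) pre-complexed 30 min with biotinylated H3(1-15)K9me1 peptide (75 nM), then compounds added for 30 min at room temperature; AlphaScreen streptavidin donor/nickel chelate acceptor beads (10 ug/mL final) read after 30 min dark incubation.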
HP1b chromo inh – blocks HP1-beta chromodomain binding to methylated histone tails | P83916 | AlphaScreen HP1-beta / biotin-H3K9me3 peptide binding | Potency, µM (doses to about 114 µM), for inactives: at the highest dose activity change, negative = inhibition, most hits filed as inhibitors | actives 0.56% (n = 390,000); note: nearly all actives have a fitted effect of over 70% in size
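AlphaScreen: HP1-beta (50 nM) preformed 30 min with biotin-H3(1-18)K9me3 peptide (50 nM) in PBS pH 7.4, 0.01% Tween-20. Compound added for 30 min at RT, then streptavidin donor/nickel chelate acceptor beads (10 ug/mL) for 30 min.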
BAZ2B block – inhibitors of human BAZ2B bromodomain. Q9UIF8. AlphaScreen BAZ2B-H3K14Ac peptide displacement. Potency, µM (titrated, usually from 114 µM), inactives show top-dose activity change, negative = inhibition, usual class: inhibitors. actives 4.4% (n = 360,000). AID 504333; note: % is set by controls: 0 for no effect and ±100 for the full control effect; nearly all actives have a fitted effect of over 60% in size
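Multi-concentration screen (max 110 uM) measuring displacement of acetylated histone H3 peptide from BAZ2B by AlphaScreen, using 50 nM protein, 50 nM peptide and 10 ug/mL streptavidin donor plus Ni-chelate acceptor beads.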
G9a block – inhibitors of human histone lysine methyltransferase G9a | Potency, µM (top dose mostly 102 µM), for inactives: at the top dose activity, negative = inhibition, most hits filed as inhibitors | G9a H3K9 monomethylation, AlphaScreen, 2 h | AID 504332 | actives 8.8% (n = 350,000) | Q96KQ7; note: % is set by controls: 0 for no effect and ±100 for the full control effect; nearly all actives have a fitted effect of over 75% in size
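AlphaScreen read-out: biotin-H3K9 peptide (500 nM) methylation by 20 nM enzyme with 20 uM SAM, 2 h at room temperature after 15 min compound preincubation; anti-monomethyl H3K9 antibody plus donor/acceptor beads, 10 min dark.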
Active calls of the source: *; ? = inconclusive; . = no result given; ! = not confirmed by another sample; [ ] = dose if it differs, or a comment. The list is not random: actives were taken first. Their share in the collection is about 12%. Calls come from the whole dose curve; as a rule, active = well fitted curve in the direction sought with a large enough effect; inconclusive = small, poorly fitted or top-dose-only effect, or another doubt; inactive = no such curve, though single readings can be large; an effect the other way counts as inactive or inconclusive. Potency is the fitted concentration of half-maximal effect.

SMILES | Sfp PPTase inh | JMJD2A Tudor | L3MBTL1 block | HP1b chromo inh | BAZ2B block | G9a block
Nc1cc2c(cc1Cl)-c1ccccc1C2=NO | . | ? | . | -16% | . | .
CCOC(=O)/C=C/C(=O)N1CCc2ccccc21 | 18% | -16% | 5% | 14% | ? | 12%[0.501 µM]
CNC1=CN=C(c2ccccc2)c2cc(Cl)ccc2N1 | 22% | . | . | . | . | 4%[59 µM]
Cc1cccc(CS(=O)(=O)Cc2ccc(C(=O)NC(C)c3ccccc3)o2)c1 (stereo unspecified) | 9% | -6% | . | 74% | -12% | 8%[59 µM]
Cc1c(C(=O)Nc2cccc(C(F)(F)F)c2)oc2ccc(S(=O)(=O)N3CCC4(CC3)OCCO4)cc12 | . | -14% | . | -5% | 8% | -6%[59 µM]
COc1ccc(NC2=C(C(C)=O)C(c3ccc(N(C)C)cc3)C(C(C)=O)C(C)(O)C2)cc1 (stereo unspecified) | -2% | -23% | . | 2% | -3% | 20µM*
COc1ccc(NS(=O)(=O)c2ccccc2)cc1NS(=O)(=O)c1ccccc1 | . | -16% | . | . | . | .
CCn1c(CCNC(=O)c2ccc(Cl)cc2Cl)n[nH]c1=S | 4% | 7.1µM* | 4% | 41% | 9% | 40µM*
CCOC(=O)C1=NNC(C(=O)c2ccc(OC)cc2)C1c1ccccc1 (stereo unspecified) | 11% | -12% | . | 23% | -3% | 56µM*
CC(C)[C@H](NC(=O)OC(C)(C)C)C(=O)N/N=C/c1ccc2nccnc2c1 | 20% | -14% | -1% | 38% | -3% | .
N#CCC(=O)N1CCn2c1nc1ccccc12 | 12% | -11% | -6% | 26% | -4% | -33%[59 µM]
O=C(Nc1ccc2oc(-c3cccnc3)nc2c1)c1ccco1 | 9% | -13% | 0% | 35% | -32% | 50µM*
COC(=O)C1CC(O)C(O)C(O)C1 (stereo unspecified) | . | -2% | . | 36% | . | .
CC(=O)OC[C@@H]1O[C@H](CCO/N=C(\C)CCN2CCc3nc(-c4ccccc4)c(-c4ccccc4)cc3C2)C=C[C@@H]1OC(C)=O | -2% | . | . | . | . | .
O=C(O)COc1ccc(/C=C/c2nc(-c3ccccc3O)n[nH]2)cc1 | 4% | -1% | ? | 33% | -30% | 13µM*
CCOc1ccccc1OCCCC(=O)NNC(=O)c1ccc(F)cc1 | . | -3% | -13% | 11%[57 µM] | . | .
O=C(N/N=C/c1ccc(-c2ccccc2Cl)o1)c1ccccc1 | 12% | -2% | . | 30% | -17% | 4%
CC1=C(CC/C(C)=N/NC(N)=S)C(C)(C)CCC1 | 45µM* | -35% | 8% | ? | -32% | ?
Cc1cc(C)nc(SCC(=O)NN)n1 | -13% | -4% | -25% | 6% | 50µM* | 22µM*
CO/N=C1/c2cc(OC)ccc2O[C@@H](c2cccc(OC)c2)[C@H]1O | 0% | . | . | . | . | .
Cc1ccnc(NC(=O)CCC(=O)N(CC(=O)NCc2ccc(F)cc2)Cc2ccccc2)c1 | 8% | 6% | . | 24% | 4% | -11%[59 µM]
O=C(CSc1nnc(Nc2ccccc2)s1)NCc1ccco1 | 5% | -15% | -7% | 1% | . | -22%[59 µM]
Cc1cccc(NC(=O)Cn2c(=O)n(Cc3nc(-c4ccccc4)no3)c(=O)c3ccccc32)c1 | . | -4% | . | 17% | ? | -10%[59 µM]
Cc1cc([N+](=O)[O-])cnc1Sc1nccn1C | 12% | -9% | 7% | 35% | 50µM* | 18%[59 µM]
CCOC(=O)COc1cc(-n2c(=S)[nH]c3cc(OC)c(OC)cc3c2=O)c(Cl)cc1Cl | 38% | ? | 0.71µM* | -7% | -19% | -2%
SMILES | Sfp PPTase inh | JMJD2A Tudor | L3MBTL1 block | HP1b chromo inh | BAZ2B block | G9a block
Cc1c(C(=O)Nc2ccc(-c3nnc4n3CCCCC4)cc2)oc2c1ccc1ccccc12 | ? | ? | -13% | -9% | -32% | 50µM*
O=C(Nc1ccccc1F)c1ccc(CSc2ncccn2)cc1 | 10% | 1% | -1%[11.4 µM] | 23% | -16% | ?
CC(C)c1ccc(C2CC(=O)N3CN(Cc4ccco4)CSC3=C2C#N)cc1 (stereo unspecified) | 2.2µM* | 40µM* | -10% | ? | 50µM* | 2.8µM*
CCOC(=O)[C@H](CCc1ccccc1)N[C@@H](C)C(=O)N1CCC[C@@H]1C(=O)O | . | 20µM* | 6% | -4% | ? | 20µM*
COC(=O)c1ccccc1-n1cc2c(c1-c1cccc(C)c1)c(=O)n(C)c(=O)n2C | . | -24% | . | 16% | -13% | 7.9µM*
O=C(CCc1ccc(Oc2cc([N+](=O)[O-])cc([N+](=O)[O-])c2)cc1)N1CCCCC1 | 14µM* | 56µM* | -29% | -58% | 25µM* | ?
COc1cc2ncnc(NCc3cccc(F)c3F)c2cc1OC | -1% | -9% | . | 49% | -4% | 45µM*
COc1cccc(-n2nnc3c(=O)n(CC(=O)Nc4ccc(C)cc4)cnc32)c1 | 21% | -12% | -1% | 15% | -22% | -2%
Cc1nc(N=Nc2cc(S(=O)(=O)O)c3cc([N+](=O)[O-])cc(S(=O)(=O)O)c3c2)c(COP(=O)(O)O)c(C=O)c1O | 40µM*! | . | . | . | . | 3.5µM*
O=S(=O)(Nc1cccc(Cl)c1)c1ccc2oc(=S)[nH]c2c1 | 11% | 20µM* | -2% | -15% | . | 25µM*
COc1ccc(-c2ccc(N(C)C)cc2)cc1[C@H]1[C@@H]2C=CCC[C@@]2(C)C(=O)N1Cc1ccccc1 | ? | 14µM* | . | ? | 7.9µM* | ?
O=C1CCCC2=C1C(c1ccncc1)n1c(nc3ccccc31)N2 (stereo unspecified) | 23% | 56µM* | 13% | -3% | 8% | .
S=c1[nH]c2cnc(Cl)nc2[nH]1 | . | 40µM* | . | 2% | . | .
O=[N+]([O-])c1ccc(O)c(/C=N/n2cnnc2)c1 | 0% | -27% | 2% | 14% | 2% | 45µM*
COc1ccc(-c2nc(CCNC(=O)Cc3ccc(F)cc3)cs2)cc1 | . | 5% | . | 26%[57 µM] | 2% | 13%[59 µM]
Cc1ccccc1C(=O)Nc1nnc(-c2ccco2)o1 | -12% | 50µM* | 22% | 39% | 50µM* | -13%[59 µM]
CC(=O)N1CN(Cc2ccccn2)Cc2c1sc1c2CCCC1 | 45µM* | 40µM* | . | 28% | 28µM* | ?
CCOc1ncccc1C(=O)OCC(=O)c1ccc(F)cc1 | 14% | 20µM* | 18% | 8% | 11% | 33%
O=C(CSc1nnc(CNC(=O)c2ccco2)o1)Nc1ccccc1 | 8% | 1% | . | 62% | . | -49%

Compound activity: PubChem BioAssay, National Center for Advancing Translational Sciences (NCATS)
